Hit rate of the full screen: of about 5,500 compounds, about 2,000 (36%) were called active. About 18% were inconclusive and are not listed. Cut-off read from the data, not from the text of the source: active = normalized growth mostly below about 0.91 (no sharp cut-off); inconclusive = no clear call, values can overlap the other calls; inactive = mostly above about 0.92. This is one part of the list.
Assay: chemical genetic growth profiling, strain panel (AID 1159580);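 note: tested at 20 µM; growth read once vehicle control cultures reached saturation at 30 °C; 1 = growth at the plate median or of vehicle wells; lower values mean less growth of the strain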
Settings: growth OD

Measured: normalized growth

C[C@]12CCC3c4ccc(OC(=O)CCC(=O)O)cc4CCC3C1CCC2=O (stereo partly specified)
active: S. cerevisiae deletion strains, locus YDL192W, strain arf1, stronger effect = lower value 0.916 | S. cerevisiae deletion strains, locus YDR162C, strain NBP2, stronger effect = lower value 0.785 | S. cerevisiae deletion strains, locus YGL086W, strain mad1, stronger effect = lower value 0.922 | S. cerevisiae deletion strains, locus YKR001C, strain vps1, stronger effect = lower value 0.836 | S. cerevisiae deletion strains, locus YLR039C, strain RIC1, stronger effect = lower value 0.578 | S. cerevisiae deletion strains, locus YLR262C, strain YPT6, stronger effect = lower value 0.559 | S. cerevisiae deletion strains, locus YML032C, strain rad52, stronger effect = lower value 0.903 | S. cerevisiae deletion strains, locus YNL298W, strain CLA4, stronger effect = lower value 0.886 | S. cerevisiae deletion strains, locus YNL307C, strain MCK1, stronger effect = lower value 0.765 | S. cerevisiae deletion strains, locus YNR052C, strain pop2, stronger effect = lower value 0.873 | S. cerevisiae deletion strains, locus YOR184W, strain ser1, stronger effect = lower value 0.675
inactive: S. cerevisiae deletion strains, locus YAL013W, strain DEP1, stronger effect = lower value 0.981 | S. cerevisiae deletion strains, locus YBR021W, strain FUR4, stronger effect = lower value 0.85 | S. cerevisiae deletion strains, locus YBR229C, strain ROT2, stronger effect = lower value 1.01 | S. cerevisiae deletion strains, locus YCL029C, strain bik1, stronger effect = lower value 0.97 | S. cerevisiae deletion strains, locus YDL035C, strain GPR1, stronger effect = lower value 0.871 | S. cerevisiae deletion strains, locus YDL074C, strain BRE1, stronger effect = lower value 0.872 | S. cerevisiae deletion strains, locus YDL101C, strain DUN1, stronger effect = lower value 0.999 | S. cerevisiae deletion strains, locus YDL134C, strain PPH21, stronger effect = lower value 1 | S. cerevisiae deletion strains, locus YDL185W, strain tfp1, stronger effect = lower value 0.951 | S. cerevisiae deletion strains, locus YDR101C, strain arx1, stronger effect = lower value 0.984 | S. cerevisiae deletion strains, locus YDR150W, strain NUM1, stronger effect = lower value 0.998 | S. cerevisiae deletion strains, locus YDR318W, strain mcm21, stronger effect = lower value 0.926 | S. cerevisiae deletion strains, locus YDR388W, stronger effect = lower value 0.98 | S. cerevisiae deletion strains, locus YDR502C, strain sam2, stronger effect = lower value 0.933 | S. cerevisiae deletion strains, locus YEL061C, strain CIN8, stronger effect = lower value 1 | S. cerevisiae deletion strains, locus YER110C, stronger effect = lower value 0.965 | S. cerevisiae deletion strains, locus YER155C, strain BEM2, stronger effect = lower value 1.01 | S. cerevisiae deletion strains, locus YER167W, strain BCK2, stronger effect = lower value 0.944 | S. cerevisiae deletion strains, locus YGL078C, strain dbp3, stronger effect = lower value 1 | S. cerevisiae deletion strains, locus YGL248W, strain PDE1, stronger effect = lower value 1.01 | S. cerevisiae deletion strains, locus YGR078C, strain PAC10, stronger effect = lower value 0.949 | S. cerevisiae deletion strains, locus YGR135W, strain pre9, stronger effect = lower value 0.936 | S. cerevisiae deletion strains, locus YGR229C, strain SMI1, stronger effect = lower value 1.03 | S. cerevisiae deletion strains, locus YGR252W, strain gcn5, stronger effect = lower value 0.783 | S. cerevisiae deletion strains, locus YHR030C, strain SLT2, stronger effect = lower value 1 | S. cerevisiae deletion strains, locus YHR079C, strain IRE1 (second series), stronger effect = lower value 0.99 | S. cerevisiae deletion strains, locus YHR094C, strain hxt1, stronger effect = lower value 0.993 | S. cerevisiae deletion strains, locus YHR129C, strain ARP1, stronger effect = lower value 0.996 | S. cerevisiae deletion strains, locus YHR200W, strain rpn10, stronger effect = lower value 0.955 | S. cerevisiae deletion strains, locus YIL066C, strain RNR3, stronger effect = lower value 0.879 | S. cerevisiae deletion strains, locus YIL073C, strain SPO22, stronger effect = lower value 0.806 | S. cerevisiae deletion strains, locus YIL125W, strain kgd1, stronger effect = lower value 0.992 | S. cerevisiae deletion strains, locus YIR030C, strain dcg1, stronger effect = lower value 0.996 | S. cerevisiae deletion strains, locus YJL095W, strain BCK1, stronger effect = lower value 0.946 | S. cerevisiae deletion strains, locus YJL134W, strain LCB3, stronger effect = lower value 1.01 | S. cerevisiae deletion strains, locus YJL168C, strain set2, stronger effect = lower value 1 | S. cerevisiae deletion strains, locus YJL187C, strain SWE1 (second series), stronger effect = lower value 0.974 | S. cerevisiae deletion strains, locus YJR043C, strain POL32, stronger effect = lower value 0.911 | S. cerevisiae deletion strains, locus YJR075W, strain HOC1, stronger effect = lower value 0.968 | S. cerevisiae deletion strains, locus YKL009W, strain mrt4, stronger effect = lower value 0.884 | S. cerevisiae deletion strains, locus YKL068W, stronger effect = lower value 1 | S. cerevisiae deletion strains, locus YKL085W, strain MDH1 (second series), stronger effect = lower value 1.01 | S. cerevisiae deletion strains, locus YKL085W, strain MDH1, stronger effect = lower value 1.01 | S. cerevisiae deletion strains, locus YKL190W, strain CNB1, stronger effect = lower value 0.991 | S. cerevisiae deletion strains, locus YLR058C, strain SHM2, stronger effect = lower value 0.985 | S. cerevisiae deletion strains, locus YLR102C, strain apc9, stronger effect = lower value 1.01 | S. cerevisiae deletion strains, locus YLR268W, strain sec22, stronger effect = lower value 0.976 | S. cerevisiae deletion strains, locus YLR330W, strain CHS5, stronger effect = lower value 0.986 | S. cerevisiae deletion strains, locus YLR342W, strain FKS1 (second series), stronger effect = lower value 0.81 | S. cerevisiae deletion strains, locus YLR371W, strain rom2, stronger effect = lower value 0.97 | S. cerevisiae deletion strains, locus YLR418C, strain cdc73, stronger effect = lower value 0.914 | S. cerevisiae deletion strains, locus YML016C, strain PPZ1, stronger effect = lower value 0.985 | S. cerevisiae deletion strains, locus YML124C, strain tub3, stronger effect = lower value 1 | S. cerevisiae deletion strains, locus YMR078C, strain ctf18, stronger effect = lower value 0.965 | S. cerevisiae deletion strains, locus YMR223W, strain ubp8, stronger effect = lower value 0.914 | S. cerevisiae deletion strains, locus YMR263W, strain SAP30, stronger effect = lower value 0.971 | S. cerevisiae deletion strains, locus YMR307W, strain GAS1, stronger effect = lower value 0.91 | S. cerevisiae deletion strains, locus YNL067W, strain RPL9B, stronger effect = lower value 0.944 | S. cerevisiae deletion strains, locus YNL128W, strain TEP1, stronger effect = lower value 0.995 | S. cerevisiae deletion strains, locus YNL153C, strain GIM3, stronger effect = lower value 1 | S. cerevisiae deletion strains, locus YNL233W, strain BNI4, stronger effect = lower value 0.989 | S. cerevisiae deletion strains, locus YNL250W, strain rad50, stronger effect = lower value 0.952 | S. cerevisiae deletion strains, locus YNL271C, strain bni1, stronger effect = lower value 0.964 | S. cerevisiae deletion strains, locus YNL322C, strain KRE1, stronger effect = lower value 0.992 | S. cerevisiae deletion strains, locus YOL006C, strain TOP1, stronger effect = lower value 0.787 | S. cerevisiae deletion strains, locus YOL012C, strain htz1 1.6 | S. cerevisiae deletion strains, locus YOL147C, strain pex11, stronger effect = lower value 0.978 | S. cerevisiae deletion strains, locus YOR061W, strain CKA2, stronger effect = lower value 0.993 | S. cerevisiae deletion strains, locus YOR069W, strain VPS5, stronger effect = lower value 1 | S. cerevisiae deletion strains, locus YOR136W, strain idh2, stronger effect = lower value 0.995 | S. cerevisiae deletion strains, locus YOR144C, strain elg1, stronger effect = lower value 0.986 | S. cerevisiae deletion strains, locus YOR316C, strain cot1, stronger effect = lower value 0.997 | S. cerevisiae deletion strains, locus YPL055C, strain LGE1, stronger effect = lower value 0.874 | S. cerevisiae deletion strains, locus YPL241C, strain CIN2, stronger effect = lower value 1 | S. cerevisiae deletion strains, locus YPR119W, strain clb2, stronger effect = lower value 1.01 | S. cerevisiae deletion strains, locus YPR141C, strain kar3, stronger effect = lower value 0.997 | S. cerevisiae deletion strains, locus YPR163C, strain tif3, stronger effect = lower value 0.961 | S. cerevisiae deletion strains, locus YPR167C, strain met16, stronger effect = lower value 0.998 | S. cerevisiae deletion strains, strain wtn01, stronger effect = lower value 0.929 | S. cerevisiae strains, strain wild type, stronger effect = lower value 0.95
